This note sets out measurements from PubChem BioAssay (NCI).

Some test systems named below: SK-MEL-2 melanoma; EKVX NSCLC; SN12C renal; UO-31 renal; TK-10 renal; ACHN renal; CAKI-1 renal; A498 renal; CCRF-CEM leukemia; MOLT-4 leukemia; RPMI-8226 leukemia; OVCAR-8 ovarian; OVCAR-5 ovarian; SK-OV-3 ovarian; IGROV1 ovarian; OVCAR-3 ovarian; HS 578T breast; NCI/ADR-RES ovarian; OVCAR-4 ovarian.
Experiment in all cases: NCI-60 one-dose screen, 48 h (100 = growth as untreated, 0 = no growth, -100 = all killed)
Conditions in all cases: 10 µM unless noted

Each structure is given as a SMILES string. Compounds without any hit were thinned out: in the full panel of roughly 83,000, 20% have a hit.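 A percent growth of 40 corresponds to 60% growth inhibition; 0 means no net growth; -100 means all cells died. Active threshold: below 10.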 Unmarked numbers belong to inactive results. Calls of active or inactive are those of the source.

For the compound `CC(=O)N1CCN(c2ccc(OCC3CO[C@](Cn4ccnc4)(c4ccc(Cl)cc4Cl)O3)cc2)CC1` (some centres not stated), the growth with SK-MEL-2 melanoma was 86.8%; in the assay with EKVX NSCLC it was 87.9%; in the assay with SN12C renal, 84.2%; with UO-31 renal, 53.7%; in the assay on TK-10 renal, 101%; in the assay with ACHN renal, 92.5%. For the same compound, the growth was 79.6% in the assay with CAKI-1 renal; 86.4% in the assay with A498 renal; 75.2% in the assay on CCRF-CEM leukemia; 77.4% with MOLT-4 leukemia; 43.8% in the assay with RPMI-8226 leukemia; 83.9% with OVCAR-8 ovarian. Moreover, the growth in the assay with OVCAR-5 ovarian was 91.3%; with SK-OV-3 ovarian, 95.5%; in the assay with IGROV1 ovarian it was 80.2%; in the assay on OVCAR-3 ovarian, 99%; in the assay with HS 578T breast, 102%; with NCI/ADR-RES ovarian, 84.4%.

Take `COc1ccc(C(=O)/C=C/c2sc(Cl)nc2Cl)cc1`: the growth was 39.8% with SK-MEL-2 melanoma; 65.2% in the assay on EKVX NSCLC; 18% with SN12C renal; 51.9% in the assay with UO-31 renal; 104% in the assay on TK-10 renal; -44.5% (active) in the assay on ACHN renal. In addition, the growth with CAKI-1 renal is 27.4%; with A498 renal, 93.2%; with CCRF-CEM leukemia it was 12.3%; in the assay with MOLT-4 leukemia, 11.6%; in the assay on RPMI-8226 leukemia, -25.4% (active); in the assay with OVCAR-8 ovarian, 22.9%. Moreover, the growth was 47.1% in the assay on OVCAR-5 ovarian; 42.2% in the assay on OVCAR-4 ovarian; 39% with SK-OV-3 ovarian; 11.1% in the assay with IGROV1 ovarian; -3.81% (active) in the assay with OVCAR-3 ovarian; 58.5% with HS 578T breast. Also, in the assay on NCI/ADR-RES ovarian, the growth is 1.37% (active).

For `CN1CCN(c2ccc(-c3cc4c(Nc5ccc(F)c(Cl)c5)ncnn4c3)cn2)CC1`, the growth in the assay with SK-MEL-2 melanoma was 109%; in the assay with EKVX NSCLC, 100%; in the assay with SN12C renal, 90.5%; in the assay with UO-31 renal, 88.2%; in the assay with TK-10 renal it was 76.7%; in the assay with ACHN renal, 82.6%. Besides, the growth with CAKI-1 renal was 96.3%; with A498 renal it was 86.7%; in the assay with CCRF-CEM leukemia, 42.9%; in the assay with MOLT-4 leukemia it was 93.6%; in the assay on RPMI-8226 leukemia it was 3.77% (active); in the assay on OVCAR-8 ovarian, 77.1%. Besides, the growth in the assay on OVCAR-5 ovarian is 97.8%; in the assay on OVCAR-4 ovarian, 88.4%; in the assay on IGROV1 ovarian it was 89.5%; in the assay on OVCAR-3 ovarian, 98.6%; with HS 578T breast, 76.9%; in the assay with NCI/ADR-RES ovarian, 83.6%.

In the case of `CC1=NN(c2ccc(S(=O)(=O)O)cc2)C(=O)C1N=Nc1ccc(-c2ccc(N=Nc3ccc(OS(=O)(=O)c4ccc(C)cc4)cc3)c(S(=O)(=O)O)c2)cc1` (configuration not stated), the growth with SK-MEL-2 melanoma was 78.8%; in the assay on EKVX NSCLC, 107%; with SN12C renal, 93.6%; in the assay on UO-31 renal it was 69.8%; with TK-10 renal, 97.2%; in the assay on ACHN renal, 102%. For the same compound, the growth was 100% in the assay on CAKI-1 renal; 95.2% in the assay with A498 renal; 67.8% in the assay on CCRF-CEM leukemia; 84.3% with MOLT-4 leukemia; 74.5% with RPMI-8226 leukemia; 102% with OVCAR-8 ovarian. In addition, the growth with OVCAR-5 ovarian was 76.6%; with SK-OV-3 ovarian, 95.4%; in the assay with IGROV1 ovarian it was -7.99% (active); in the assay with OVCAR-3 ovarian it was 111%; in the assay with HS 578T breast, 80%; in the assay on NCI/ADR-RES ovarian, 97.9%.

As to `COc1cc(/C=C/c2c(C(C)=O)c(C)nc3ccccc23)cc(OC)c1OC`, the growth is 47.9% in the assay with SK-MEL-2 melanoma; 52.4% in the assay with EKVX NSCLC; 35.3% in the assay on SN12C renal; 36.7% in the assay on UO-31 renal; 78.8% with TK-10 renal; 37.6% in the assay on ACHN renal. Moreover, the growth in the assay on CAKI-1 renal is 24.7%; with A498 renal it was -23.8% (active); in the assay with CCRF-CEM leukemia, 21.3%; with MOLT-4 leukemia, 33.6%; in the assay with RPMI-8226 leukemia, 23.6%; with OVCAR-8 ovarian it was 52.6%. Also, the growth with OVCAR-5 ovarian is 61.3%; in the assay on OVCAR-4 ovarian it was 52.7%; in the assay on SK-OV-3 ovarian, 36.6%; in the assay on IGROV1 ovarian, 32%; in the assay on OVCAR-3 ovarian it was 15.1%; in the assay with HS 578T breast, -16.7% (active). Besides, the growth with NCI/ADR-RES ovarian is 23.1%.

For the compound `COc1ccc2c(c1OC)C(=O)O[C@H]2[C@H]1c2c(cc3c(c2OC)OCO3)CCN1C`, the growth is 106% in the assay with SK-MEL-2 melanoma; 95.4% with EKVX NSCLC; 100% in the assay with SN12C renal; 85.9% in the assay on UO-31 renal; 122% with TK-10 renal; 95.8% in the assay with ACHN renal. In addition, the growth in the assay on CAKI-1 renal is 80.3%; in the assay on A498 renal, 93.1%; in the assay on CCRF-CEM leukemia it was 101%; with MOLT-4 leukemia, 116%; in the assay on RPMI-8226 leukemia it was 107%; in the assay on OVCAR-8 ovarian, 95.8%. For the same compound, the growth in the assay with OVCAR-5 ovarian was 96.2%; in the assay with SK-OV-3 ovarian, 111%; with IGROV1 ovarian, 102%; with OVCAR-3 ovarian it was 124%; in the assay on HS 578T breast, 96.5%; in the assay with NCI/ADR-RES ovarian it was 84.7%.

Consider `c1cc2nc(-c3cn[nH]c3)c3c(c2cc1-c1cn[nH]c1)C1CCC3C1` (configuration not stated), for which the growth in the assay on SK-MEL-2 melanoma was 92.4%; in the assay with EKVX NSCLC, 46.3%; in the assay on SN12C renal it was 66%; in the assay with UO-31 renal, 40.3%; with TK-10 renal, 97.4%; in the assay with ACHN renal it was 44.9%. In addition, the growth in the assay with CAKI-1 renal was 28.3%; with A498 renal, -6.11% (active); in the assay on CCRF-CEM leukemia, 69%; with MOLT-4 leukemia, 63%; in the assay with RPMI-8226 leukemia, 50.6%; in the assay on OVCAR-8 ovarian, 59.3%. The growth in the assay with OVCAR-5 ovarian was 67.8%; in the assay on OVCAR-4 ovarian, 83.9%; with SK-OV-3 ovarian it was 60.2%; with IGROV1 ovarian it was 48.6%; with OVCAR-3 ovarian, 75.5%; in the assay with HS 578T breast, 23.2%. For the same compound, in the assay with NCI/ADR-RES ovarian, the growth is 64.8%.

Regarding `c1cc(-c2nnc(SSc3ncnc4nc[nH]c34)o2)ccn1`, the growth with SK-MEL-2 melanoma is 15.9%; in the assay with EKVX NSCLC, 82.3%; in the assay on SN12C renal, 55.8%; with UO-31 renal, 30%; with TK-10 renal, 17%; in the assay on ACHN renal, 45%. Also, the growth in the assay with CAKI-1 renal is -6.89% (active); with A498 renal, 63%; in the assay with CCRF-CEM leukemia it was 21.8%; in the assay with MOLT-4 leukemia, 18%; in the assay with RPMI-8226 leukemia, 16.1%; in the assay with OVCAR-8 ovarian, 20.4%. The growth is 39.7% in the assay on OVCAR-5 ovarian; 32.8% in the assay with SK-OV-3 ovarian; 48.2% in the assay with IGROV1 ovarian; 31.1% in the assay on OVCAR-3 ovarian; 66% with HS 578T breast; 27.3% in the assay with NCI/ADR-RES ovarian.
